# From PubChem BioAssay (NCATS)
# Results filed as inconclusive are left out. Where a call stands in place of a potency, no number is given. Active and inactive are the calls of the source. Unless noted, calls come from the whole dose curve; as a rule, active = well fitted curve in the direction sought with a large enough effect; inconclusive = small, poorly fitted or top-dose-only effect, or another doubt; inactive = no such curve, though single readings can be large; an effect the other way counts as inactive or inconclusive.
# Tests used:
# [1] = Cell Viability - BJ (AID 421; calls by dose curve;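 note: potency is the fitted concentration of half-maximal effect; cells exposed to compound for 40 hours at 37 °C before readout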); conditions: BJ fibroblast viability, qHTS
# Method in brief: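 Cytotoxicity in human BJ foreskin fibroblasts is scored as loss of cellular ATP after a 40-hour exposure, measured by luciferase luminescence. Controls are DMSO and 100 uM tamoxifen.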
# [2] = Cell Viability - HepG2 (AID 433; calls by dose curve;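 note: potency is the fitted concentration of half-maximal effect; cells exposed to compound for 40 hours; potency for ATP loss meaning cytotoxicity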); conditions: qHTS
# Method in brief: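 HepG2 hepatocellular carcinoma cells (1500/well) were treated with compounds for 40 h at 37 °C in complete medium; intracellular ATP was read by CellTiter-Glo luminescence. Data were normalized to DMSO and 100 uM tamoxifen, and AC50 came from Hill fits.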
# [3] = Cell Viability - Mesenchymal (AID 546); conditions: mesenchymal cells viability, qHTS; activity change, negative = cytotoxicity: at 91.7 µM (top of the series);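 note: cells exposed to compound for 40 hours before reading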
# Method in brief: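 AC50 values reflect the drop in intracellular ATP in a human kidney mesenchymal line derived from normal glomeruli. Treatment lasts 40 hr at 37 °C in complete medium, and the signal comes from CellTiter-Glo luminescence.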
# [4] = Cellular Toxicity (caspase-3) Jurkat (AID 655); conditions: Jurkat caspase-3 activation, luminescence; caspase-3 activation: at 92.2 µM (top of the series), DMSO = 0%, tamoxifen = 100%;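 note: cells exposed to compound for 16 h at 37 °C before reading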
# Method in brief: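 Jurkat cells (5000/well) in complete medium were treated with compounds for 16 hr at 37 °C, then Caspase-Glo 3/7 luminescence was read after 20 min at room temperature. Data normalized to DMSO (basal) and 100 uM tamoxifen (100%); AC50 from Hill fit.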
# [5] = Cell Viability - LYMP1-002 - Assay at 16 hr (AID 948); conditions: LYMP1-002 lymphoblastoid cell viability; series mostly up to 92.2 µM
# Method in brief: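 Human lymphoblastoid cells (LYMP1-002), 2500/well, were preincubated 5 hr at 37 C, then exposed to compounds for 16 hr at 37 C in complete medium. Cellular ATP was read by CellTiter-Glo luminescence after 30 min at room temperature; AC50 from Hill fits.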
# [6] = MultiTox-Fluor Cytotoxicity Assay - LYMP1-002 - Live Cells (AID 955); conditions: LYMP1-002 lymphoblastoid live-cell protease fluorescence viability; series mostly up to 46.1 µM
# Method in brief: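 Cytotoxicity in the human lymphoblastoid line LYMP1-002 is measured as loss of live-cell protease activity after 16 h treatment in complete culture medium. AC50 is derived from Hill-equation fits of qHTS concentration-response data.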
# [7] = Cell Viability - LYMP2-003 (AID 965); conditions: LYMP2-003 lymphoblastoid cell viability; series mostly up to 92.2 µM;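 note: cells exposed to compounds for 24 h before reading; nearly all actives have a fitted effect of over 50% in size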
# Method in brief: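 Human lymphoblastoid cells (2500/well) were pre-incubated 5 hr at 37 C, then exposed to compounds over a concentration range for 24 hr at 37 C. Intracellular ATP was read by CellTiter-Glo luminescence; AC50 came from Hill-equation fits.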
# [8] = Cell Viability - LYMP2-011 (AID 969); conditions: LYMP2-011 lymphoblastoid cells viability; series mostly up to 92.2 µM; note: nearly all actives have a fitted effect of over 60% in size
# Method in brief: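 Acute toxicity is scored as a concentration-dependent drop in intracellular ATP of a human lymphoblastoid line after 24 hr treatment. Values are AC50s modeled with the Hill equation.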
# [9] = Cell Viability - LYMP2-013 (AID 970); conditions: LYMP2-013 lymphoblastoid cells viability; series mostly up to 92.2 µM; note: nearly all actives have a fitted effect of over 55% in size
# Method in brief: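 Acute toxicity was measured in human lymphoblastoid cells (2500/well) exposed to compound titrations for 24 hr, with ATP luminescence (CellTiter-Glo) as read-out and AC50 fitted by Hill equation.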
# [10] = Cell Viability - LYMP2-023 (AID 975); conditions: LYMP2-023 lymphoblastoid cell viability; series mostly up to 92.2 µM;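 note: cellular ATP measured by luciferase luminescence as viability proxy; nearly all actives have a fitted effect of over 55% in size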
# Method in brief: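 Concentration-dependent drop in intracellular ATP measures acute cytotoxicity in a human lymphoblastoid line treated for 24 hours in complete culture medium. AC50 values are taken from Hill-equation fits of qHTS data.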
# [11] = Cell Viability - LYMP2-002 (AID 977); conditions: LYMP2-002 lymphoblastoid cell viability, qHTS; series mostly up to 92.2 µM;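 note: compound exposure lasted 24 h at 37 °C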
# Method in brief: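 Cytotoxicity is scored as concentration-dependent loss of cellular ATP in a human lymphoblastoid line after 24 hr compound treatment at 37 C. AC50 is obtained by modelling concentration-response data with the Hill equation.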
# [12] = Cell Viability - LYMP2-006 (AID 978); conditions: LYMP2-006 lymphoblastoid cell viability, qHTS; series mostly up to 92.2 µM; note: nearly all actives have a fitted effect of over 60% in size
# Method in brief: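 Human lymphoblastoid cells, 2500 per well, were preincubated 5 hr at 37 C, then exposed to compounds for 24 hr at 37 C in complete medium. Viability was read as intracellular ATP by CellTiter-Glo luminescence; AC50 from Hill-equation fits of qHTS concentration-response data.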
# [13] = Cell Viability - LYMP2-008 (AID 980); conditions: LYMP2-008 lymphoblastoid cell viability, qHTS; series mostly up to 92.2 µM; note: nearly all actives have a fitted effect of over 60% in size
# Method in brief: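 Acute cytotoxicity is scored as concentration-dependent loss of cellular ATP in a human lymphoblastoid line after 24 hr treatment at 37 C. ATP is quantified by luciferase luminescence.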
# [14] = Cell Viability - LYMP2-012 (AID 982); conditions: LYMP2-012 lymphoblastoid cell viability qHTS; series mostly up to 92.2 µM;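 note: cellular ATP by luciferase luminescence where a drop means cytotoxicity; cells exposed to compound for one day before reading; nearly all actives have a fitted effect of over 55% in size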
# [15] = Cell Viability - LYMP2-020 (AID 986); conditions: series mostly up to 92.2 µM; note: nearly all actives have a fitted effect of over 55% in size
# Method in brief: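 Acute cytotoxicity in a human lymphoblastoid line is scored as a concentration-dependent fall in cellular ATP after 24 hr at 37 C in complete medium. The positive control is tetraoctylammonium bromide, and potency is given as Hill-fit AC50.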
# [16] = Cell Viability - LYMP2-022 (AID 987); conditions: LYMP2-022 lymphoblastoid cell viability; series mostly up to 92.2 µM; note: nearly all actives have a fitted effect of over 55% in size
# Method in brief: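 Acute toxicity in a human lymphoblastoid line is scored as decreased intracellular ATP after 24 hr compound treatment at 37 C. ATP is measured by CellTiter-Glo luminescence; curves are fitted with the Hill equation to give AC50.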
# [17] = Cell Viability - LYMP2-024 (AID 988); conditions: LYMP2-024 lymphoblastoid cell viability; series mostly up to 92.2 µM; note: nearly all actives have a fitted effect of over 60% in size
# Method in brief: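 Acute toxicity is measured as concentration-dependent loss of intracellular ATP in a human lymphoblastoid line treated 24 hours at 37 C. Luciferase luminescence quantifies ATP; AC50 values come from standard Hill-equation modelling.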
# [18] = Cell Viability - LYMP1-002 - Assay at 40 hr (AID 994); conditions: LYMP1-002 lymphoblastoid cell viability; series mostly up to 92.2 µM; note: nearly all actives have a fitted effect of over 60% in size
# Method in brief: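 Viability in the human lymphoblastoid line was measured as intracellular ATP via CellTiter-Glo after 40 hr compound exposure. Tetraoctylammonium bromide served as positive control.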
# [19] = qHTS assay for small molecule antagonists of retinoid X receptor alpha signaling (AID 588546); conditions: HEK293T RXRa-UAS-bla, beta-lactamase ratio, antagonist mode; measured here: W530 green channel, cytotoxicity proxy;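 note: cells stimulated with 9-cis-retinoic acid as agonist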
# Method in brief: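 Beta-lactamase reporter inhibition, read as CCF4 fluorescence ratio (ex 405, em 460/530 nm) after 2 h at RT. HEK293T UAS-bla cells, 2500/well, were stimulated with 9-cis-RA at 500 or 100 nM final alongside test compound for 18 h at 37 C.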
# [20] = qHTS assay for environmental chemicals that activate the Aryl hydrocarbon Receptor (AhR) signaling pathway (AID 651777); conditions: 1A2-DRE human hepatoma cells, luciferase, 24 h; activation: stronger effect = higher value; note: potency is the fitted concentration of half-maximal effect; nearly all actives have a fitted effect of over 15% in size
# Method in brief: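 Human hepatoma 1A2-DRE cells stably carrying a DRE/CYP1A2 promoter–luciferase reporter, 1,200 cells/well, exposed to compound 24 hr at 37 C. Luciferase read by One-Glo luminescence after 30 min at room temperature; increased signal marks AhR activation.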
SMILES,Potency [1],Potency [2],Potency [3],Potency [4],Potency [5],outcome [6],Potency [7],Potency [8],Potency [9],Potency [10],Potency [11],Potency [12],Potency [13],Potency [14],Potency [15],Potency [16],Potency [17],Potency [18],max response [19] [%],Potency [20]
CCOc1ccc2nc(N)sc2c1,> 92 µM (inactive),> 92 µM (inactive),inactive,inactive,inactive,inactive,inactive,inactive,inactive,inactive,inactive,inactive,inactive,inactive,inactive,inactive,inactive,inactive,-8.45,10 µM (active)
CCCCCCc1ccc(-c2ccc(C#N)cc2)cc1,> 92 µM (inactive),> 92 µM (inactive),inactive,inactive,inactive,inactive,inactive,inactive,inactive,inactive,inactive,inactive,inactive,inactive,inactive,inactive,inactive,inactive,-7.3,
COc1ccc(C(=O)Nc2ccccc2)cc1[N+](=O)[O-],> 92 µM (inactive),> 92 µM (inactive),inactive,inactive,inactive,inactive,inactive,inactive,inactive,inactive,inactive,inactive,inactive,inactive,,,inactive,inactive,-10.5,
